Structures are written as SMILES.
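Note: TDF denotes transformed human dermal fibroblasts of mesenchymal origin.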

This assay concerns HCC1569. The assay can be described thus: cell number relative to DMSO (% of DMSO); higher = more cells (less growth inhibition / toxicity). The conditions noted are these: concentration: 10 µM; 24 h. The method, boiled down: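 Compounds were applied at 10 µM for 24 h at 37 °C, in triplicate, to HCC1569 and TDF cells. The cells were then fixed and stained for H1.0, and nuclei were counterstained with DAPI. Nuclear H1.0 intensity or cell number is reported relative to the plate control as a percent, taking the median of replicates. Smoothing for positional effects was applied to HCC1569 values only.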
For the molecule `Cl.NC(N)=NC(=O)c1nc(Cl)c(N)nc1N` [Amiloride hydrochloride], the cell number amounted to 99.3.

As to `C=C1C(=CC=C2CCCC3(C)C2CCC3C(C)C=CC(O)C2CC2)CC(O)CC1O` (stereo not drawn) [Calcipotriene], the cell number stood at 97.8.

For the molecule `CC(=O)Oc1ccccc1C(=O)O` [Acetylsalicylic Acid], the cell number was 101.

For `O=C(c1ccc2c(c1)OCCO2)N1CCCCC1`, the cell number was found to be 105.

Turning to `COc1cc(C(=O)OCCC[NH+]2CCC[NH+](CCCOC(=O)c3cc(OC)c(OC)c(OC)c3)CC2)cc(OC)c1OC.[Cl-].[Cl-]` [Dilazep hydrochloride], the cell number stood at 94.8.

`NC1(C(=O)O)CCc2cc(C(=O)O)ccc21` (stereo not drawn) displayed a cell number of 101.

Molecule `CCN(CC)CCNC(=O)c1cc(S(C)(=O)=O)ccc1OC.Cl` [Tiapride hydrochloride] registered a cell number of 111.

As for `O=C(Nc1ccc(S(=O)(=O)Nc2nccs2)cc1)C(c1ccccc1)c1ccccc1`, the cell number is 93.6.

On to `CCCCCC(O)C=CC1C(O)CC2OC(=CCCCC(=O)[O-])CC21.[Na+]` (stereo not drawn) [Prostaglandin I2 Na], for which the cell number amounted to 101.

In the case of `CC(C[N+](C)(C)C)OC(N)=O.[Cl-]` (stereo not drawn) [Bethanechol chloride], the cell number worked out at 91.3.

In turn, `CC(N)(Cc1ccc(O)cc1)C(=O)O` [L-alpha-Methyl-p-tyrosine] showed a cell number of 107.

`CC(NCCc1ccc(O)cc1)C(O)c1ccc(O)cc1.Cl` (stereo not drawn) [Ritodrine hydrochloride] had a cell number of 107.

`CCCCCCCC/C=C\CCCCCCCC(=O)NCC(=O)O` [[(9Z)-9-octadecenoylamino]acetic acid]: the cell number amounted to 99.2.

Source of the values: the supplement of paper PMC7156485.
